The supplement of paper PMC11219838
Unmarked numbers belong to inactive results.

What follows are molecules tested on Meloidogyne hapla J2 (assay: proportion of mobile M. hapla J2 relative to DMSO control (fraction of DMSO control); higher = more viable, less nematicidal, active = 0.7 or less). Conditions: 60 µM; 5 days; temperature: 20 °C.
Experimental: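 DODA library (846 commercial 1,3,4- and 1,2,4-oxadiazole compounds plus commercial nematicide controls) screened at a single dose of 60 µM (0.6% DMSO) in 96-well plates, two biological replicates. Read-outs: C. elegans N2 L1 survival/reproduction score at day 6, 20 °C (0: 0-10 worms, 1: 11-20, 2: 21-50, 3: >50, 4: overgrown/starved). C. elegans daf-2 dauer, D. dipsaci and M. hapla J2 mobility at day 5, 20 °C, and P. penetrans mobility at day 5, 20 °C, each relative to DMSO controls. M. hapla egg hatching at day 12, 25 °C, relative to the mean of 8 DMSO wells on the same plate.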

SMILES | proportion of mobile M. hapla J2
O=C(CSc1nnc(-c2ccccc2Cl)o1)NCc1ccccc1 | 1.04
COc1ccc(-c2nc(-c3ccc(Cl)cc3)no2)cc1 | 1
CC(C)C(=O)Nc1ccccc1-c1nc(-c2cccnc2)no1 | 0.935
Cc1cc(C)c(CSc2nnc(-c3ccccc3)o2)c(C)c1 | 0.962
Cc1csc(NC(=O)CSc2nnc(-c3ccccc3Cl)o2)n1 | 0.849
FC(F)(F)c1cccc(-c2noc(-c3ccc4c(c3)OCO4)n2)c1 | 1.06
COc1ccc(-c2noc(COc3ccc(Cl)cc3Cl)n2)cc1 | 0.874
Brc1ccc(CSc2nnc(-c3ccco3)o2)cc1 | 0.995
COc1nc(-c2ccccc2)ccc1-c1noc(-c2ccccc2C)n1 | 0.909
Brc1ccc(-c2noc(COc3ccccc3)n2)cc1 | 0.602 (active)
COc1ccc(-c2nnc(SCC(=O)Nc3ccc(C)cc3Br)o2)cc1 | 1.01
CCOc1ccccc1-c1nc(-c2ccc(NC(=O)CCc3ccc(OC)cc3)cc2)no1 | 0.918
COc1cccc(-c2nc(-c3ccc(F)cc3)no2)c1 | 0.862
CCn1c(SCc2nc(-c3ccccc3)no2)nc2ccccc21 | 1.02
COc1ccc(Br)cc1-c1noc(-c2ccncc2)n1 | 0.759
Fc1ccccc1-c1nc(-c2ccc(Cl)cc2)no1 | 0.956
COc1cccc(CSc2nnc(-c3ccco3)n2C)c1 | 0.965
CCOc1nc(-c2ccc(C)cc2)ccc1-c1noc(-c2ccco2)n1 | 0.944
COc1ccccc1-c1nc(-c2ccc(Br)cc2)no1 | 1.04
c1ccc(-c2nnc(SCc3nc4ccccc4[nH]3)o2)cc1 | 1.04

SMILES | proportion of mobile M. hapla J2
COc1nc2ccc(C)cc2cc1-c1noc(-c2ccncc2)n1 | 0.849
Cc1ccc(-c2noc(-c3ccc(C)cc3Cl)n2)cc1 | 0.893
CCOc1ccccc1-c1nc(-c2ccc(NC(=O)Cc3ccccc3OC)cc2)no1 | 1.04
Brc1ccc(-c2nc(-c3ccncc3)no2)cc1 | 0.953
CC(Oc1ccc(C(C)(C)C)cc1)c1nc(-c2ccncc2)no1 (stereo not given) | 0.856
COc1cccc(-c2noc(-c3ccc(C)cc3Cl)n2)c1 | 1
CC(=O)Nc1ccc(NC(=O)c2ccccc2-c2nc(-c3ccccc3Cl)no2)cc1 | 0.866
CC(C)C(=O)Nc1ccccc1-c1nc(-c2ccccn2)no1 | 0.995
Cc1ccccc1-c1noc(-c2ccc(F)cc2)n1 | 0.909
Cc1cc(C)cc(-c2nc(-c3ccc(Cl)cc3)no2)c1 | 0.938
COc1ccc(-c2nnc(SCC(=O)N(C)c3ccccc3)o2)cc1 | 1.05
Clc1ccc(-c2noc(COc3ccccc3Cl)n2)cc1 | 0.891
COc1cccc(NC(=O)CSc2nnc(-c3ccc(Br)cc3)o2)c1 | 0.966
Clc1ccc(SCc2nc(-c3ccccn3)no2)cc1 | 0.0259 (active)
Cc1ccc(OCc2nc(-c3ccc(Cl)cc3)no2)c(C)c1 | 0.997
c1cc(-c2noc(C34CC5CC(CC(C5)C3)C4)n2)ccn1 | 0.941
O=C(CSc1nnc(-c2ccco2)o1)c1ccccc1 | 0.974
Cc1cc(C)c(OCc2nc(-c3ccncc3)no2)c(C)c1 | 0.938
CCCCc1ccc(-c2nc(-c3cccnc3)no2)cc1 | 0.977
O=C(CSc1nnc(-c2ccccc2)o1)NCc1ccccc1 | 0.948
